For four compounds, outcome and AC50 results are on record in PubChem BioAssay (EPA / NIEHS).

The structures appear in SMILES notation. Calls of active or inactive are those of the source. How the source made its calls: active means hit-call score of the fitted dose curve at least 0.9, where 1 is the maximum; inactive means score below 0.9.

By AC50 is commonly meant the concentration at which the activity in the assay is half-maximal.

Read-out in assay [1]: Interleukin-1 alpha (IL1a), IL1A (gene 3552)
Description: BSK_LPS_IL1a: BioMAP Diversity Plus: LPS Assay for Interleukin-1 alpha (IL1a) Biomarker Activity (AID 2283080). Particulars: primary human HUVEC with PBMC; actives raise or lower the signal. A digest of the protocol: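 Primary human HUVEC and PBMC co-culture stimulated with LPS is dosed and harvested at 24 h. Both increases and decreases in ELISA-measured IL-1a are scored relative to DMSO.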

Read-out in assay [2]: Monocyte Chemoattractant Protein-1 (MCP1), CCL2 (gene 6347)
Description: BSK_LPS_MCP1: BioMAP Diversity Plus: LPS Assay for Monocyte Chemoattractant Protein-1 (MCP1) Biomarker Activity (AID 2283081).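 On AC50: secreted MCP-1 protein quantified by ELISA in culture supernatant.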 Conditions: primary human HUVEC with PBMC; actives raise or lower the signal. The gist of the method:
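Values derive from bidirectional fitting against DMSO of ELISA-measured MCP-1 in a human primary endothelial and mononuclear cell co-culture, 24 h after chemical addition under LPS activation.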

A short description of assay [3]: BSK_LPS_PGE2: BioMAP Diversity Plus: LPS Assay for Prostaglandin E2 (PGE2) Biomarker Activity (AID 2283082). Particulars: primary human HUVEC with PBMC; actives raise or lower the signal. The gist of the method: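 HUVEC plus human PBMC co-culture stimulated with LPS; secreted PGE2 quantified by ELISA 24 h after chemical dosing. Activity fitted bidirectionally against DMSO baseline; parallel SRB staining (0.1% SRB after 10% TCA fixation, 560 nm) flags overt cytotoxicity.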

Read-out in assay [4]: Macrophage colony-stimulating factor (MCSF), CSF1 (gene 1435)
The assay can be described thus: BSK_LPS_MCSF: BioMAP Diversity Plus: LPS Assay for Macrophage colony-stimulating factor (MCSF) Biomarker Activity (AID 2283083). Conditions: primary human HUVEC with PBMC; actives raise or lower the signal. A digest of the protocol: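 Bidirectional fit versus DMSO of ELISA-measured M-CSF in co-cultured human umbilical vein endothelial cells and PBMC, sampled 24 h after dosing.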

Read-out in assay [5]: Tissue Factor, F3 (gene 2152)
The assay can be described thus: BSK_LPS_TissueFactor: BioMAP Diversity Plus: LPS Assay for Tissue Factor Biomarker Activity (AID 2283084). Conditions: primary human HUVEC with PBMC; actives raise or lower the signal. The gist of the method:
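Read-out: CD142 ELISA, 24 h. System: LPS-driven human endothelial/PBMC co-culture. Analysis: up- or down-signal fitted against DMSO.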

Read-out in assay [6]: Tumor necrosis factor (Homo sapiens) (UniProt P01375)
The assay can be described thus: BSK_LPS_TNFa: BioMAP Diversity Plus: LPS Assay for Tumour Necrosis Factor alpha (TNFa) Biomarker Activity (AID 2283085). Conditions: primary human HUVEC with PBMC; actives raise or lower the signal. The gist of the method: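 Human umbilical vein endothelial cells co-cultured with PBMC and stimulated with LPS. TNFa was measured by ELISA 24 h after chemical dosing, fitted bidirectionally relative to DMSO.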

Read-out in assay [7]: Vascular cell adhesion molecule 1 (VCAM1), VCAM1 (gene 7412)
The assay can be described thus: BSK_LPS_VCAM1: BioMAP Diversity Plus: LPS Assay for Vascular cell adhesion molecule 1 (VCAM1) Biomarker Activity (AID 2283086). Particulars: primary human HUVEC with PBMC; actives raise or lower the signal. A digest of the protocol: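 Human umbilical vein endothelial cells co-cultured with PBMC and stimulated with LPS; VCAM-1 measured by ELISA 24 h after dosing. Bidirectional curve fitting against DMSO baseline; cytotoxicity tracked in parallel by SRB total-protein staining.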

Read-out in the next assay: CD38, CD38 (gene 952)
The assay can be described thus: BSK_SAg_CD38: BioMAP Diversity Plus: SAg Assay for CD38 Biomarker Activity (AID 2283087). Conditions: primary human HUVEC with PBMC; actives raise or lower the signal. The gist of the method:
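Human HUVEC plus PBMC co-culture stimulated with superantigen; CD38 measured by ELISA 24 h after chemical dosing. Fluorescence read-out, bidirectional fit against DMSO; cytotoxicity tracked in parallel by SRB and Alamar Blue.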

Read-out in a further assay: CD40, CD40 (gene 958)
The assay can be described thus: BSK_SAg_CD40: BioMAP Diversity Plus: SAg Assay for CD40 Biomarker Activity (AID 2283088). Particulars: primary human HUVEC with PBMC; actives raise or lower the signal. A digest of the protocol: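 Endpoint derived by fitting increases or decreases versus DMSO controls. CD40 is detected by fluorescence ELISA in a human vascular co-culture of endothelium and PBMC at 24 h.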

Read-out in a further assay: CD69, CD69 (gene 969)
The assay can be described thus: BSK_SAg_CD69: BioMAP Diversity Plus: SAg Assay for CD69 Biomarker Activity (AID 2283089).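 On AC50: cell surface CD69 protein quantified by ELISA with fluorescence detection.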 Conditions: primary human HUVEC with PBMC; actives raise or lower the signal. A digest of the protocol: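 ELISA, fluorescence read-out: CD69 on human umbilical vein endothelial cell + PBMC co-culture, 24 h post-dosing. Gain or loss of signal fitted bidirectionally against DMSO baseline.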

Read-out in assay [8]: Monocyte Chemoattractant Protein-1 (MCP1), CCL2 (gene 6347)
Description: BSK_SAg_MCP1: BioMAP Diversity Plus: SAg Assay for Monocyte Chemoattractant Protein-1 (MCP1) Biomarker Activity (AID 2283090). Conditions: primary human HUVEC with PBMC; actives raise or lower the signal. The gist of the method:
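MCP-1 levels in the endothelial–PBMC SAg co-culture were quantified by ELISA at 24 h post-dosing; both increases and decreases versus DMSO scored. Cytotoxicity monitored by SRB total protein in parallel cultures.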

Read-out in assay [9]: E-selectin (Homo sapiens) (UniProt P16581)
The assay can be described thus: BSK_SAg_Eselectin: BioMAP Diversity Plus: SAg Assay for Eselectin Biomarker Activity (AID 2283091). Particulars: primary human HUVEC with PBMC; actives raise or lower the signal. A digest of the protocol:
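Endpoint values derive from bidirectional fitting relative to DMSO, using ELISA-measured E-selectin in a human vascular co-culture (umbilical vein endothelium plus PBMC) sampled 24 h after dosing.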

Read-out in assay [10]: Monokine induced gamma interferon (MIG), CXCL9 (gene 4283)
The assay can be described thus: BSK_SAg_MIG: BioMAP Diversity Plus: SAg Assay for Monokine induced gamma interferon (MIG) Biomarker Activity (AID 2283092). Conditions: primary human HUVEC with PBMC; actives raise or lower the signal. A digest of the protocol:
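ELISA readout of MIG/CXCL9; primary human umbilical vein endothelial cells co-cultured with peripheral blood mononuclear cells; 24 h post-dose; gain/loss fit vs DMSO baseline.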

Assay [11] is described as follows: BSK_SAg_PBMCCytotoxicity: PBMC Cytotoxicity Assessment in the BioMAP Diversity Plus: SAg Assay (AID 2283093).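 Further: PBMC viability measured as Alamar Blue reduction fluorescence at 546/580 nm; fitted both ways against DMSO so a hit may be loss or gain of signal.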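 On AC50: PBMC superantigen activated with SEB plus TSST-1 one hour after compound addition.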 Particulars: primary human HUVEC with PBMC. A digest of the protocol: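 Human umbilical vein endothelial cells co-cultured with PBMC; PBMC (75,000/well) pre-treated with compound 1 h, then activated with SEB and TSST-1 (20 ng/mL final each) for 90 h. Alamar Blue added 6 h, fluorescence 546/580 nm; bidirectional fit versus DMSO.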

Read-out in assay [12]: Interleukin-8 (IL8), CXCL8 (gene 3576)
The assay can be described thus: BSK_SAg_IL8: BioMAP Diversity Plus: SAg Assay for Interleukin-8 (IL8) Biomarker Activity (AID 2283094). Particulars: primary human HUVEC with PBMC; actives raise or lower the signal. The gist of the method:
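Human umbilical vein endothelial cells co-cultured with PBMC, stimulated with superantigen; IL-8 measured by ELISA 24 h after chemical dosing. Bidirectional fitting versus DMSO; SRB staining in parallel cultures tracks cytotoxicity.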

The nature of assay [13]: BSK_SAg_Proliferation: Cell Proliferation Assessment in the BioMAP Diversity Plus: SAg Assay (AID 2283095). Particulars: primary human HUVEC with PBMC. A digest of the protocol:
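Human umbilical vein endothelial cells co-cultured with PBMC; sulforhodamine B total-protein staining (0.1% SRB after 10% TCA fixation, absorbance 560 nm) at 96 h in sub-confluent culture. Fitted bidirectionally against DMSO.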

Assay [14] is described as follows: BSK_SAg_SRB: Viability Assessment in the BioMAP Diversity Plus: SAg Assay (AID 2283096).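 Further: cells read one day after compound addition; hits may be either gain or loss of signal compared with DMSO.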 Conditions: primary human HUVEC with PBMC. A digest of the protocol:
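Endothelial/PBMC primary human co-culture; compound 24 h; fix 10% TCA, stain 0.1% SRB, A560; protein content as cytotoxicity proxy; bidirectional curve fit, DMSO = baseline.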

Chain of E-selectin (Homo sapiens) (P16581 whole entry, looked up): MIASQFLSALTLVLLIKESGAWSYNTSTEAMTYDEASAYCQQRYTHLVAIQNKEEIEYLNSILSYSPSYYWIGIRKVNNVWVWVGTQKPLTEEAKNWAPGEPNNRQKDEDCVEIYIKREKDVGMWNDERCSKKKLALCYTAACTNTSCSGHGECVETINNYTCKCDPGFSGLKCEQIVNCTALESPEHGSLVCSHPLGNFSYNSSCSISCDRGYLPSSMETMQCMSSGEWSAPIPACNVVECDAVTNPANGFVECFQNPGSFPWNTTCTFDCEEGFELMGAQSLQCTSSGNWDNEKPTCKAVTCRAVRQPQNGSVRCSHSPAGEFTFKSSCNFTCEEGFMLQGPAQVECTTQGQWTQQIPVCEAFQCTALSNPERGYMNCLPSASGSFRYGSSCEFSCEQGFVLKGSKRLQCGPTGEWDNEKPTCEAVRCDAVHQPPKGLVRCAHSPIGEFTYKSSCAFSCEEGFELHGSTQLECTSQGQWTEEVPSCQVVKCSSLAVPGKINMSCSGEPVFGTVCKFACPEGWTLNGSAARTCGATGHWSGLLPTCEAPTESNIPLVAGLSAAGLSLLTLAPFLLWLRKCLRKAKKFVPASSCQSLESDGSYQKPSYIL
Chain of Tumor necrosis factor (Homo sapiens) (P01375 whole entry, looked up): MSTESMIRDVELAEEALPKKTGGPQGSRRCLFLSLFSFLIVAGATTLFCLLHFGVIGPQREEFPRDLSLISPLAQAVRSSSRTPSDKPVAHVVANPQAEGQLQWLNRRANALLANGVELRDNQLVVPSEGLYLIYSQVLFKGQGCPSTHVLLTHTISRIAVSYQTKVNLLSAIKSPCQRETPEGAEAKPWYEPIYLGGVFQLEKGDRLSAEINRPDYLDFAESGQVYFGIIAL

`C=CC(F)(F)C(F)(F)C(F)(F)C(F)(F)C(F)(F)C(F)(F)C(F)(F)C(F)(F)F`: the result in assay [1], in [2], in assay [3], in [4], in [5] and in assay [6] was inactive. For the same compound, the outcome in assay [7] was “inactive”; with CD38, CD38 (gene 952) it was “inactive”; with CD40, CD40 (gene 958), “inactive”; with CD69, CD69 (gene 969), “inactive”; in assay [8], “inactive”; in assay [9], “inactive”. Besides, the outcome in assay [10], in assay [11], in [12], in assay [13] and in assay [14] was inactive.
Consider `FC(F)(F)C(F)(F)C(F)(F)C(F)(F)C(F)(F)C(F)(F)C(F)(F)Br`, for which the outcome in assay [1], in [2], in assay [3], in [4], in [5] and in assay [6] was inactive. Moreover, the outcome is “inactive” in assay [7]; “inactive” with CD38, CD38 (gene 952); “inactive” with CD40, CD40 (gene 958); “inactive” with CD69, CD69 (gene 969); “inactive” in assay [8]; “inactive” in [9]. The outcome in [10], in [11], in [12], in assay [13] and in assay [14] was inactive.
In the case of `OCC(F)(F)C(F)(F)C(F)(F)C(F)(F)C(F)(F)C(F)F`, the outcome in [1], in assay [2], in assay [3], in [4], in assay [5] and in assay [6] was inactive. The outcome is “inactive” in assay [7]; “inactive” in the assay with CD38, CD38 (gene 952); “inactive” in the assay with CD40, CD40 (gene 958); “inactive” with CD69, CD69 (gene 969); “inactive” in assay [8]; “inactive” in [9]. The result in assay [10], in [11], in assay [12], in assay [13] and in assay [14] was inactive.
In the case of `C#C[C@]1(O)CC[C@H]2[C@@H]3CCc4cc(OC)ccc4[C@H]3CC[C@@]21C`, the AC50 in assay [1] is 31.1 µM (active); in assay [2] it was 0.0185 µM (active); in [6], 34.6 µM (active); with CD38, CD38 (gene 952), 27.1 µM (active); with CD69, CD69 (gene 969), 15.2 µM (active); in assay [11], 33.4 µM (active). The AC50 in assay [13] was 30.4 µM (active). The outcome in assay [3] was “inactive”; in [4] it was “inactive”; in [5] it was “inactive”; in [7] it was “inactive”; with CD40, CD40 (gene 958), “inactive”; in assay [8] it was “inactive”. Also, the outcome in [9], in assay [10], in [12] and in [14] was inactive.
